Shown is part of a subset that was picked to be rich in hits.
Pf Dd2 growth: qHTS Primary assay for Inhibitors of Plasmodium falciparum Dd2 growth in vitro | 4.3% of 120,000 active | AID 1347417, 2020 | Potency, µM (top dose mostly 28.9 µM), inactives show top-dose activity, negative = inhibition, hits mostly inhibitors | P. falciparum Dd2 growth, SYBR Green, 72 h; active = well fitted inhibition curve with a large enough effect;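 also: plate controls were DMSO vehicle for no effect and reference drug for full effect; nearly all actives have a fitted effect of over 65% in size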
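Readout: SYBR Green fluorescence, 485 nm excitation, 535 nm emission, after ~16 h lysis at 37C. Before that, Dd2-infected red cells (2.5% hematocrit) grew 72 h with compound, 29 uM top final concentration.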
Active calls of the source: *; i = inactive; [ ] = remark or other dose. Potency is read from the fitted curve at half-maximal effect.

SMILES	Pf Dd2 growth
CNC(=O)[C@@H]1C[C@H](Oc2cccnc2)CN1C(=O)c1ccc(OC)nc1	24%
COc1ccc(CC(=O)NCCc2csc(-c3ccc(Cl)cc3)n2)cc1	-13%
Cc1ccc(S(=O)(=O)c2nnn3c2nc(NC(C)c2ccccc2)c2sccc23)cc1 (centres undefined)	10µM*
COc1ccccc1Cn1cc(C(=O)c2ccc(F)cc2)c(=O)c2cc3c(cc21)OCO3	5%
CCN(CC1CCCN(CCc2cccc(OC)c2)C1)C(=O)CN1CCCC1=O (centres undefined)	-11%
CCOc1ccccc1NC(=O)Nc1nnc(N2CCCCCC2)s1	-26%
O=C(c1ccsc1)N1CCN(c2cc(C(F)(F)F)ncn2)CC1	i
O=C(O)c1cccc(-c2cnc3ccccc3c2)c1	31%[44.1 µM]
COc1ccccc1-c1nn2c(=O)cc(CN3CCN(S(=O)(=O)c4ccc(C)cc4)CC3)nc2s1	9%
COc1ccc(-c2nc3cc(C)ccn3c2NC(=O)c2ccc(C)c(C)c2)cc1	-7%
Cc1cccc2nnc(N3CCN(C(=O)c4ccco4)CC3)n12	i
CC1=C[C@@H](CNC(=O)CN(C)C)[C@H](C(C)C)C[C@H]1Cc1nc2ccccc2[nH]1	i
COc1ccccc1-c1cccc(COc2ccc3c(cnn3CC[S+](C)(=O)[O-])c2)c1	-29%[44.1 µM]
COc1ccc(C(=O)Nc2ccc3c(N4CCCCC4)ncnc3c2)cc1	-22%
COc1cc(Cn2ccnc2-c2nc[nH]c2C)cc(OC)c1OC	8%
O=C(Nc1ccc(-c2nnc3n2CCCC3)cc1)c1cc(-c2ccccc2)n[nH]1	14µM*
O=C(Cc1ccccc1)NCc1nnc2n1C(C(=O)O)CC2 (centres undefined)	11%
Cc1ccc(CNC(=O)C2CCc3nc(N4CCN(C(=O)C(C)C)CC4)sc3C2)o1 (centres undefined)	7.9µM*
Cc1ccc(C(=O)N(C)C2CCCc3ccccc32)cc1 (centres undefined)	i
CS(=O)(=O)c1ccc(CN2CCOC[C@H]2c2ncc(-c3ccc(F)cc3F)[nH]2)cc1	-29%[44.1 µM]
CCn1cc(-c2nc3cc(S(=O)(=O)NC(C)C)ccc3n2C(C)C)cn1	-18%
CSc1cccc(NC(=O)O[C@@H]2CC[C@]3(C)C(CC[C@@H](O)[C@H]3CC(=O)N3CCCC3)[C@]2(C)CO)c1 (some centres undefined)	5µM*
COc1cccc(CN2CCNC(=O)C2CC(=O)N2CCNC(=O)C2)c1OC (centres undefined)	10%
CC(=O)N1CCN([C@H]2[C@@H]3OC[C@@H](O3)[C@@H](NC(=O)NC3CCCCC3)[C@@H]2O)CC1	29%[44.1 µM]
COc1ccc(NC(=O)c2ccc3c(SCC(=O)O)c4c(nc3c2)CCC4)c(OC)c1	-13%
SMILES	Pf Dd2 growth
COC(=O)c1ccc(NC(=O)C(=O)NCC(c2cccnc2)N2CCN(c3ccccc3)CC2)cc1 (centres undefined)	-10%
CCc1ccc(NC(=O)CSC2=Nc3ccccc3C3=NC(CC(=O)NC4CCCCC4)C(=O)N23)cc1 (centres undefined)	i
COCCN1C(=O)[C@@H]2C[C@@H](CN2C)Oc2ccccc21	-14%[44.1 µM]
COC(=O)CC1Oc2ccc(F)cc2-n2cc(-c3ccc(Cl)cc3)nc21 (centres undefined)	11µM*
CC(C)NC(=O)c1ccccc1OCC1CCCN(C(=O)C2CCOCC2)C1 (centres undefined)	-12%
COC[C@@H]1CN(S(=O)(=O)c2cccc(C)c2)C[C@H]1c1nc(C)no1	-2%
COCc1nc(C2CC(Nc3ccnc4cc(Cl)ccc34)C2)cc(=O)[nH]1 (centres undefined)	2.5µM*
CCc1ccccc1NC(=O)N1C[C@@H](F)C[C@H]1C(=O)N1CCCCC1	28%
CN(CCn1ccnc1-c1ccc(CO)o1)S(C)(=O)=O	4%
CC(C)c1ccc(CC(=O)N2CCCc3ncc(C(=O)NCCN4CCCC4)cc32)cc1	-7%[44.1 µM]
CN1CCC(N2CCOC[C@H]2c2ncc(C(C)(C)C)[nH]2)CC1	9%[44.1 µM]
O=C(c1noc2c1CCCC2)N1CCOc2ccc(CN3CCN(c4ccccn4)CC3)cc2C1	-17%
O=C(CSc1nc2c([nH]c3ccccc32)c(=O)n1-c1ccc(Cl)cc1)N1CCc2ccccc21	61%
O=C(NCc1cccnc1)c1nc(-c2ccccc2)cc2[nH]ccc12	i
c1cncc(-c2cc(-c3ccc4cn[nH]c4c3)cn3cncc23)c1	-10%[44.1 µM]
CCOCc1nc(C2CCCN(C(=O)NC3CCCC3)C2)no1 (centres undefined)	-4%
Cc1ccccc1-c1nc(-c2c(C)noc2C)cc2cc(CN(C)C)oc12	-9%[44.1 µM]
COc1cc(C2CC(=O)Nc3cc4c(cc32)OCCO4)cc(Br)c1OC (centres undefined)	1µM*
Oc1ccc(-c2nc(C3CC3)nc3c2CCN(Cc2ccc(OC(F)(F)F)cc2)CC3)cc1	-2%
Cc1nnnn1CCC(=O)N[C@@H]1COCC[C@@H]1OCc1cscn1	-25%
O=C([C@H]1C[C@H](Oc2ccccc2)CN1C(=O)Cc1ccccc1F)N1CCOCC1	-19%
O=C(c1ccc(C2CCCNC2)cc1)N1CCN(c2ccncc2)CC1 (centres undefined)	-31%
CCCN1CCN(C(=O)c2cc(CN(C)Cc3ccccc3)on2)CC1	-14%
Cc1ccc(S(=O)(=O)c2cn(C)c3cc(N4CCCC4)c(F)cc3c2=O)c(C)c1	10µM*
CCc1nc2c(c(-c3ccc(O)cc3)n1)CCN(C(=O)Nc1ccc(Cl)cc1)CC2	i
SMILES	Pf Dd2 growth
Cc1cc2cc(-c3c(C)noc3C)nc(N(C)CCN(C)C)c2o1	2µM*
CC1=C[C@@H](CO)[C@H](C(C)C)C[C@H]1CC(=O)NCc1ccc(F)cc1	8%[44.1 µM]
COc1cccc(N2C(=O)NC(=NC3CCCC3)C23CCCN(CC2CCCCC2)C3)c1 (centres undefined)	10µM*
O=C(C1CN(c2ccc(Cl)cc2)C(=O)N1)N1CCN(Cc2ccccc2)CC1 (centres undefined)	i
C[S+](=O)([O-])N1CCn2cc(C(=O)N3CCOCC3)nc2C1	17%
O=C(NCCc1ccc(Cl)cc1)c1nc(-c2ccc(Cl)nc2)c2cnccn12	8.9µM*
Cc1cnn(C2(C(=O)O)CCN(C(=O)c3ncoc3C)CC2)c1	-6%
CC(C)(Oc1ccc(Cl)cc1)C(=O)Nc1cccc(-c2cn3cccnc3n2)c1	11µM*
Cc1ccc(NC(=O)N2CCc3c([nH]c4ccccc34)C2c2ccccc2F)c(Cl)c1 (centres undefined)	10µM*
CS(=O)(=O)N1CCC(C2CCN(Cc3ccncc3)C2)CC1 (centres undefined)	-2%
O=C(Nc1cccc(F)c1)C1CCN(C(=O)N2CC3CC(C2)[C@H]2CCCC(=O)N2C3)CC1 (some centres undefined)	-18%
C[C@@]1(O)CCN(Cc2ccc(Br)o2)C[C@H]1N1CCCC1	-22%[5.79 µM]
COc1ccc(OC)c(NC(=O)CSc2c3c(nc4cc(Cl)ccc24)CCCC3)c1	8.9µM*
COc1cc(CNC(=O)CC2CCOCC2)cc(OC)c1	-18%
CC(C)c1noc(-c2cn(C3CCN(C(=O)c4ccco4)CC3)nn2)n1	i
O=C(Nc1nc2ccc(F)cc2s1)c1nc(S(=O)(=O)Cc2ccccc2F)ncc1Cl	77%
COc1ccc(-n2cnc3cccnc32)cc1OC	-6%[44.1 µM]
COc1ccc(C)cc1NC(=O)N(Cc1ccc2c(c1)OCO2)C1CCN(Cc2ccccc2)CC1	8.9µM*
COc1ccc(C2Cn3nnc(C(=O)N4CCC(C(=O)NCc5cccc(F)c5)CC4)c3CO2)cc1 (centres undefined)	-2%
COc1ccc(F)c(-c2nc(CN3CCN(S(N)(=O)=O)CC3)c(C)o2)c1	-1%

Screening results: PubChem BioAssay, National Center for Advancing Translational Sciences (NCATS)
